{"source": "PubChem BioAssay (Tox21)", "key": {"[1]": {"test": "qHTS assay to identify small molecule agonists of the RXR signaling pathway - cell viability counter screen (AID 1159529); note: nearly all actives have a fitted effect of over 50% in size; note: potency is the fitted concentration of half-maximal effect", "in_short": "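CellTiter-Glo luminescence gave viability in the wells also read for beta-lactamase. Cells (RXR-alpha-UAS-bla HEK 293T, 2% charcoal-stripped FBS medium) had 5 hr plating, then 16 hr compound exposure at 37 C; tetraoctyl ammonium bromide served as positive control.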"}, "[2]": {"test": "qHTS assay to identify small molecule antagonists of the retinoid acid receptor (RAR) signaling pathway - cell viability counter screen (AID 1159551); note: nearly all actives have a fitted effect of over 35% in size; note: potency is the fitted concentration of half-maximal effect", "in_short": "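Retinol-stimulated (1 uM final) C3RL4 cells, compound 6 h, 37 C; readout CellTiter-Glo luminescence (ATP) after 30 min RT incubation.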"}, "[3]": {"test": "qHTS assay to identify small molecule antagonists of the retinoic acid receptor (RAR) signaling pathway (AID 1159552; note: nearly all actives have a fitted effect of over 50% in size)", "in_short": "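Luminescent RARE reporter read-out in C3RL4 cells: 6 hr co-treatment at 37 C of test compounds with retinol at 1 uM final. Cells plated overnight beforehand; luciferase reagent incubated 30 min at room temperature before reading.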"}, "[4]": {"test": "qHTS assay to identify small molecule agonists of the retinoic acid receptor (RAR) signaling pathway (AID 1159553)", "in_short": "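Reporter readout comes from luciferase under RARE control in C3RL4 cells; compound exposure lasts 6 hr at 37 C in 5% CO2, and luminescence is recorded following a 30 min room-temperature incubation with reagent.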"}, "[5]": {"test": "qHTS assay to identify small molecule antagonists of the estrogen related receptor (ERR) signaling pathway - cell viability counter screen (AID 1224818); note: potency is the fitted concentration of half-maximal effect", "in_short": "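After a 6 h pre-incubation, ERR cells were dosed by pin tool with compounds, positive/negative controls or DMSO alone. Following 17.5 h at 37 C and 30 min with CellTiter-Fluor, fluorescence was recorded.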"}, "[6]": {"test": "qHTS assay to identify small molecule antagonists of the estrogen related receptor signaling pathway with the pleiotropic PPARgamma coactivator (PGC) cell viability counter screen (AID 1224822; note: potency is the fitted concentration of half-maximal effect)", "in_short": "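PGC/ERR cells were plated at 2,000 per well and allowed 6 h to settle before compound addition. Following 17.5 h at 37 C, CellTiter-Fluor reagent was added and fluorescence was read 30 min later.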"}, "[7]": {"test": "qHTS assay to identify small molecule antagonists of the estrogen related receptor (ERR) signaling pathway (AID 1224819; note: nearly all actives have a fitted effect of over 50% in size; note: potency is the fitted concentration of half-maximal effect)", "in_short": "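Luminescence readout (One-Glo, 30 min, RT) of ERR cell line after 18 h compound exposure at 37 C; cells seeded 2,000/well, pre-incubated 6 h, compounds pinned from DMSO stocks.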"}, "[8]": {"test": "qHTS assay to identify small molecule agonists of the estrogen related receptor (ERR) signaling pathway (AID 1224820)", "in_short": "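Quantitative HTS of the LOPAC library used NTP ERR reporter cells treated 18 h at 37 C. Signal is luminescence after One-Glo addition and a 30 min room-temperature incubation.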"}, "[9]": {"tested_on": "estrogen-related receptor alpha (ERRalpha) with PGC-1alpha coactivator, human", "test": "qHTS assay to identify small molecule antagonists of the estrogen related receptor signaling pathway with the pleiotropic PPARgamma coactivator (PGC) (AID 1224821; calls by dose curve;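 note: series mostly up to about 46 µM; lower luminescence signal means antagonism of PGC/ERR signalling; nearly all actives have a fitted effect of over 50% in size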)", "in_short": "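Quantitative HTS for antagonism: PGC/ERR cells received compounds after 6 h attachment and were incubated 18 h at 37 C, with luminescence (One-Glo) as the endpoint.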"}, "[10]": {"test": "qHTS assay to identify small molecule agonists of the estrogen related receptor signaling pathway with the pleiotropic PPARgamma coactivator (PGC) (AID 1224823)", "in_short": "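Cell-based luciferase assay in the NTP-supplied PGC/ERR line, 2,000 cells/well; 18 h compound exposure at 37 C, luminescence after One-Glo.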"}}, "note": "Values joined by “and” are separate entries in the source; they are usually repeats but may differ in a detail not shown here. Equal entries are not always repeated. Results filed as inconclusive are left out. Entries that show only a call come without a potency. Active and inactive are the calls of the source. Unless noted, calls come from the whole dose curve; as a rule, active = well fitted curve in the direction sought with a large enough effect in the repeat runs; inconclusive = weak or mixed curves; inactive = no such curve, though single readings can be large; an effect the other way counts as inactive or inconclusive.", "data": [{"compound": "NCCCCCC(=O)O", "values": [{"measurement": "Potency", "setting": "[1]", "value": "inactive"}, {"measurement": "Potency", "setting": "[2]", "value": "inactive"}, {"measurement": "Potency", "setting": "[3]", "value": "inactive"}, {"measurement": "Potency", "setting": "[4]", "value": "inactive"}, {"measurement": "Potency", "setting": "[5]", "value": "inactive"}, {"measurement": "Potency", "setting": "[6]", "value": "inactive"}]}, {"compound": "CCCCCCCCCCCC[N+](C)(C)C", "values": [{"measurement": "Potency", "setting": "[1]", "value": "54.8 µM (active) and 54.9 µM (active) and 49 µM (active)"}, {"measurement": "Potency", "setting": "[2]", "value": "inactive"}, {"measurement": "Potency", "setting": "[4]", "value": "inactive"}]}, {"compound": "NCCO", "values": [{"measurement": "Potency", "setting": "[1]", "value": "inactive"}, {"measurement": "Potency", "setting": "[2]", "value": "inactive"}, {"measurement": "Potency", "setting": "[3]", "value": "inactive"}, {"measurement": "Potency", "setting": "[4]", "value": "inactive"}, {"measurement": "Potency", "setting": "[5]", "value": "inactive"}, {"measurement": "Potency", "setting": "[6]", "value": "inactive"}]}, {"compound": "Cc1c(O)cccc1C(=O)N[C@@H](CSc1ccccc1)[C@H](O)CN1C[C@H]2CCCC[C@H]2C[C@H]1C(=O)NC(C)(C)C", "values": [{"measurement": "Potency", "setting": "[2]", "value": "inactive"}, {"measurement": "Potency", "setting": "[5]", "value": "10.6 µM (active)"}, {"measurement": "Potency", "setting": "[7]", "value": "19.6 µM (active)"}, {"measurement": "outcome", "setting": "[8]", "value": "inactive"}, {"measurement": "Potency", "setting": "[9]", "value": "inactive"}, {"measurement": "Potency", "setting": "[6]", "value": "10.6 µM (active)"}, {"measurement": "outcome", "setting": "[10]", "value": "inactive"}]}, {"compound": "NC(=Nc1ccccc1)Nc1ccccc1", "values": [{"measurement": "Potency", "setting": "[1]", "value": "inactive"}, {"measurement": "Potency", "setting": "[2]", "value": "inactive"}, {"measurement": "Potency", "setting": "[5]", "value": "inactive"}, {"measurement": "Potency", "setting": "[7]", "value": "inactive"}, {"measurement": "Potency", "setting": "[9]", "value": "inactive"}, {"measurement": "Potency", "setting": "[6]", "value": "inactive"}]}, {"compound": "Nc1cc(Cl)c(-c2cc(Cl)c(N)cc2Cl)cc1Cl", "values": [{"measurement": "Potency", "setting": "[1]", "value": "17.4 µM (active)"}, {"measurement": "Potency", "setting": "[2]", "value": "30.6 µM (active)"}, {"measurement": "Potency", "setting": "[4]", "value": "inactive"}]}, {"compound": "Cc1cc(C2(c3cc(C)c(O)cc3C)OS(=O)(=O)c3ccccc32)c(C)cc1O", "values": [{"measurement": "Potency", "setting": "[2]", "value": "inactive"}]}, {"compound": "c1ccc2c(c1)-c1cccc3c1c-2cc1ccccc13", "values": [{"measurement": "Potency", "setting": "[2]", "value": "inactive"}, {"measurement": "Potency", "setting": "[3]", "value": "inactive"}]}, {"compound": "CCn1c2ccccc2c2cc(N)ccc21", "values": [{"measurement": "Potency", "setting": "[2]", "value": "inactive"}]}]}
